Rows were chosen to be rich in hits. Some 3.5% of all compounds tested hit in one or more screens of this group.
TEAD-YAP inh: TEAD-YAP interaction inhibition. HEK-TIYL cells, TEAD-Gal4/YAP UAS-luciferase luminescence. inhibition, % at 9.12 µM. 640,000 compounds, 1.4% hits. AID 1259422; in the data active = inhibition above about 32%
MITF primary: human MITF inhibition, primary screen | O75030 | AlphaScreen MITF homodimerization, bead proximity signal | inhibition, % at 2.6 µM | 650,000 compounds, 0.91% hits | AID 1259374; in the data active = inhibition above about 50%
GPR151 activ: activators of human GPR151 | Q8TDV0 | PathHunter beta-arrestin GPR151 cells, luminescence | activation, % at 11.2 µM | 650,000 compounds, 1% hits | AID 1508602; in the data active = activation above about 4.9%
FBW7 act: activators of human E3 ligase FBW7; Q969H0; AlphaScreen FBW7–phospho-cyclin E peptide binding, activator screen; normalized activity (activation), % at 26.1 µM; 650,000 compounds, 0.13% hits; AID 1259310; in the data active = normalized activity above about 1.9%;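 also: purified mutant Fbw7 with reduced substrate affinity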
GPR151 confirm: human GPR151 activation, confirmation screen. 6,700 tested, under 10 active. AID 1508609. activation, % at 11.2 µM. GPR151 PathHunter beta-arrestin cells, luminescence, 90 min; % of EA-reagent control over plate median. shares compounds with GPR151 activ;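 active = mean percent activation across replicates above the confirmation screen cutoff of 4.91%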
GPR119 ag: activates human GPR119 in a GPR151 counter-screen. AID 1508611. activation, % at 11.2 µM. shares compounds with GPR151 activ. GPR119 PathHunter beta-arrestin cells, luminescence, 90 min; 0 = compound-well median, 100 = enzyme-acceptor control. 6,700 compounds, 0.3% hits;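 active = mean percent activation in the counterscreen above 29.09%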;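 also: counterscreen on off-target GPR119 to flag nonselective hits from the GPR151 activator screen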
Target sequence (Q8TDV5 whole entry, looked up): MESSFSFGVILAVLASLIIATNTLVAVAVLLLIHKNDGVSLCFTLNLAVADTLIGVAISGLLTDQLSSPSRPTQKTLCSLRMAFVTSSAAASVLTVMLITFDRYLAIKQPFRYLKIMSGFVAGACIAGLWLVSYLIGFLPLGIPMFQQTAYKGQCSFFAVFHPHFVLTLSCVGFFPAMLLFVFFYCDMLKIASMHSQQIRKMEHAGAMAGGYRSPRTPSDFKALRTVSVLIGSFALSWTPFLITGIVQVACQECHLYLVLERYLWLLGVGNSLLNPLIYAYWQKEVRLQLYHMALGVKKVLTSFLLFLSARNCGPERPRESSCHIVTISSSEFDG
Hits are given with their value.

What do the screens show for `CC(C)(C)n1nc2c(c1NC(=O)c1c(F)cccc1F)CSC2`?
TEAD-YAP inh: inactive; MITF primary: inactive; GPR151 activ: 7.6; FBW7 act: inactive; GPR151 confirm: inactive; GPR119 ag: inactive

How did CCc1ccc(S(=O)(=O)c2nnn3c2nc(NCc2ccco2)c2sccc23)cc1 do in these assays?
TEAD-YAP inh: inactive; MITF primary: inactive; GPR151 activ: inactive; FBW7 act: inactive

How did CCOC(=O)C1CCN(c2ccc(C=C3C(=O)N(C)C(=O)N(C)C3=O)cn2)CC1 do in these assays?
TEAD-YAP inh: inactive; MITF primary: inactive; GPR151 activ: 5.2; FBW7 act: inactive; GPR151 confirm: inactive; GPR119 ag: inactive

What do the screens show for `CC(NS(C)(=O)=O)c1ccccc1` (configuration not stated)?
TEAD-YAP inh: inactive; MITF primary: inactive; GPR151 activ: 6.3; FBW7 act: inactive; GPR151 confirm: inactive; GPR119 ag: inactive

What do the screens show for `COCCNCCCOc1ccc(C(C)C)c(C)c1`?
TEAD-YAP inh: inactive; MITF primary: inactive; GPR151 activ: inactive; FBW7 act: inactive

What do the screens show for `CC(C(=O)Nc1cccc(C(F)(F)F)c1)N(c1ccc(Cl)cc1)S(C)(=O)=O` (configuration not stated)?
TEAD-YAP inh: inactive; MITF primary: inactive; GPR151 activ: 6.8; FBW7 act: inactive; GPR151 confirm: inactive; GPR119 ag: inactive

How did COC1CCN(c2nc3nonc3nc2NCc2cccs2)CC1 do in these assays?
TEAD-YAP inh: inactive; MITF primary: inactive; GPR151 activ: 8.8; FBW7 act: inactive; GPR151 confirm: inactive; GPR119 ag: inactive

What do the screens show for `O=C1CSC(=O)N1C1CCCCC1NC(=O)C1(c2cccs2)CCCC1` (configuration not stated)?
TEAD-YAP inh: inactive; MITF primary: inactive; GPR151 activ: 5.5; FBW7 act: inactive; GPR151 confirm: inactive; GPR119 ag: inactive

Results for COc1ccc(S(=O)(=O)Nc2ccccc2SC)cc1Cl ?
TEAD-YAP inh: inactive; MITF primary: inactive; GPR151 activ: 5.2; FBW7 act: inactive; GPR151 confirm: inactive; GPR119 ag: inactive

How did CCc1cccc(CC)c1NC(=O)CCCC(=O)O do in these assays?
TEAD-YAP inh: inactive; MITF primary: inactive; GPR151 activ: 6.6; FBW7 act: inactive; GPR151 confirm: inactive; GPR119 ag: inactive

What do the screens show for `CC(C)(C)n1nc(-c2ccccc2)c2c(N)ncnc21`?
GPR151 activ: 5.2; GPR151 confirm: inactive; GPR119 ag: inactive

What do the screens show for `CC(C)[C@H](NC(N)=O)C(=O)Nc1ccc(I)cc1`?
TEAD-YAP inh: inactive; MITF primary: inactive; GPR151 activ: 5.9; FBW7 act: inactive; GPR151 confirm: inactive; GPR119 ag: inactive

What do the screens show for `O=C(CCCOc1ccccc1)Nc1ccccc1C(=O)N1CCOCC1`?
TEAD-YAP inh: inactive; MITF primary: inactive; GPR151 activ: 9.4; FBW7 act: inactive; GPR151 confirm: inactive; GPR119 ag: inactive

Results for C/C(=N/NC(N)=S)c1ccccc1[N+](=O)[O-] ?
TEAD-YAP inh: inactive; MITF primary: inactive; GPR151 activ: 5.6; FBW7 act: inactive; GPR151 confirm: inactive; GPR119 ag: inactive

Results for CCCNS(=O)(=O)c1ccc(F)c(C(=O)Nc2cc(C)ccc2OC)c1 ?
TEAD-YAP inh: inactive; MITF primary: inactive; GPR151 activ: inactive; FBW7 act: inactive

What do the screens show for `COc1ccc(NC(=O)CN2C(=O)C(c3ccccc3)Oc3cccnc32)cc1OC` (configuration not stated)?
TEAD-YAP inh: inactive; MITF primary: inactive; GPR151 activ: 6.3; FBW7 act: inactive; GPR151 confirm: inactive; GPR119 ag: inactive

What do the screens show for `CN1CCN(CCCOc2cccc(C(C)(C)C)c2)CC1`?
TEAD-YAP inh: inactive; MITF primary: inactive; GPR151 activ: inactive; FBW7 act: inactive

What do the screens show for `COC(=O)C1=C(C)NC2=C(C(=O)CC(c3cccs3)C2)C1c1cccc(OC)c1` (configuration not stated)?
TEAD-YAP inh: inactive; MITF primary: inactive; GPR151 activ: inactive; FBW7 act: inactive

What do the screens show for `CCN(CC)C(=O)C1CCCN(c2nc(NCc3nc4ccccc4[nH]3)c3ncn(C(C)C)c3n2)C1` (configuration not stated)?
TEAD-YAP inh: inactive; MITF primary: inactive; GPR151 activ: inactive; FBW7 act: inactive

What do the screens show for `COc1cc(/C=C2\NC(=O)N(Cc3ccc(Cl)cc3)C2=O)cc(OC)c1O`?
TEAD-YAP inh: inactive; MITF primary: inactive; GPR151 activ: inactive; FBW7 act: inactive

Results for COc1cc(/C=N/NC(=O)c2cccs2)c([N+](=O)[O-])cc1OC ?
TEAD-YAP inh: inactive; MITF primary: inactive; GPR151 activ: inactive; FBW7 act: inactive

What do the screens show for `Cc1ccc(-c2csc(C(C#N)=C3CCCCC3)n2)cc1`?
TEAD-YAP inh: inactive; MITF primary: inactive; GPR151 activ: 5.4; FBW7 act: inactive; GPR151 confirm: inactive; GPR119 ag: inactive

How did Cc1nc(SC2CCCCC2=O)c(C#N)c(-c2cccs2)c1C(=O)Nc1ccccc1 (configuration not stated) do in these assays?
TEAD-YAP inh: inactive; MITF primary: inactive; GPR151 activ: 5.1; FBW7 act: inactive; GPR151 confirm: inactive; GPR119 ag: inactive

Results for CCN1C=C\C(=C/C=C(/C=C/c2cc[n+](CC)cc2)c2cc[n+](CC)c3ccccc23)c2ccccc21 ?
TEAD-YAP inh: inactive; MITF primary: inactive; GPR151 activ: inactive; FBW7 act: inactive

Results for Nc1cccc(Oc2ccc3c(c2)C(=O)N(c2cccc(N)c2)C3=O)c1 ?
TEAD-YAP inh: inactive; MITF primary: inactive; GPR151 activ: inactive; FBW7 act: inactive

What do the screens show for `CCOc1ccc2nc(N=C(NC(C)=O)NC(C)=O)nc(C)c2c1`?
TEAD-YAP inh: inactive; MITF primary: inactive; GPR151 activ: inactive; FBW7 act: inactive

What do the screens show for `N#CC(c1ccccc1)N(CCCCl)C(=O)c1ccco1` (configuration not stated)?
TEAD-YAP inh: inactive; MITF primary: inactive; GPR151 activ: inactive; FBW7 act: inactive

How did Cc1ccc(N2C(=O)C(Cl)=C(N3CCCCC3)C2=O)cc1 do in these assays?
TEAD-YAP inh: inactive; MITF primary: inactive; GPR151 activ: 7.5; FBW7 act: inactive; GPR151 confirm: inactive; GPR119 ag: inactive

Results for O=C(CNC(=O)c1ccco1)N/N=C/c1cccc([N+](=O)[O-])c1O ?
TEAD-YAP inh: inactive; MITF primary: inactive; GPR151 activ: inactive; FBW7 act: inactive

Results for O=C(O)CCC(=O)N(C1CC1)C1CCN(CCc2ccccc2)CC1 ?
TEAD-YAP inh: inactive; MITF primary: inactive; GPR151 activ: inactive; FBW7 act: inactive

What do the screens show for `Nc1nc(N2CCOCC2)nc2c1ncn2Cc1ccc(C(F)(F)F)cc1`?
TEAD-YAP inh: inactive; MITF primary: inactive; GPR151 activ: inactive; FBW7 act: inactive

What do the screens show for `Cc1cc(NC(=O)C(=O)NC(C)C)ccc1Br`?
TEAD-YAP inh: inactive; MITF primary: inactive; GPR151 activ: 6.4; FBW7 act: inactive; GPR151 confirm: inactive; GPR119 ag: inactive

What do the screens show for `CCOCCCNC(=S)N1CCN(c2nc(-c3ccc(F)cc3)cs2)CC1`?
TEAD-YAP inh: 32.8; MITF primary: inactive; GPR151 activ: 5.8; FBW7 act: inactive; GPR151 confirm: inactive; GPR119 ag: inactive

Results for Cc1ccc(NC(=O)COC(=O)CCNC(=O)NC23CC4CC(CC(C4)C2)C3)cc1F ?
TEAD-YAP inh: inactive; MITF primary: inactive; GPR151 activ: inactive; FBW7 act: inactive
